Screening data (PubChem)
MsrA act – bovine MsrA enzyme activators, primary screen, biochemical, absorbance, HTS. actives 0.3% (n = 360,000). Methionine sulfoxide reductase A (Bos taurus). AID 602163, 2012. purified bovine MsrA, absorbance read-out. activation, % at 10.6 µM; in the data active = activation above about 7.5%
MsrA inh – bovine MsrA enzyme inhibitors, primary screen, biochemical, absorbance, HTS | Methionine sulfoxide reductase A (Bos taurus) | purified bovine MsrA, absorbance read-out | inhibition, % at 15.5 µM | actives 0.75% (n = 360,000) | AID 651718, 2012; in the data active = inhibition above about 4.5%
rCAG binder – binders of r(CAG) RNA repeats, primary screen, biochemical, fluorescence | AID 651821, 2012 | inhibition, % at 3 µM | actives 1.3% (n = 370,000) | r(CAG) RNA repeat, TO-PRO-1 dye displacement fluorescence;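 active = inhibition above the plate cutoff, the mean of all test compounds on that plate plus 3 SD, cut at about 35% in these data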;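 note: higher means more dye released from RNA so lower well fluorescence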
HGIII-sPLA2 inh – human group III sPLA2 inhibitors, primary screen, biochemical, QFRET, BODIPY PC-A2 liposome substrate. AID 743126, 2013. Group 3 secretory phospholipase A2 (Homo sapiens), Q9NZ20. inhibition, % at 12.2 µM. actives 0.56% (n = 370,000). QFRET BODIPY PC-A2 liposome hydrolysis, fluorescence;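 active = inhibition above mean plus 3 SD of compounds lying within the high and low control bounds, cut at about 19% in these data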
Target sequence (Q9NZ20 whole entry, looked up): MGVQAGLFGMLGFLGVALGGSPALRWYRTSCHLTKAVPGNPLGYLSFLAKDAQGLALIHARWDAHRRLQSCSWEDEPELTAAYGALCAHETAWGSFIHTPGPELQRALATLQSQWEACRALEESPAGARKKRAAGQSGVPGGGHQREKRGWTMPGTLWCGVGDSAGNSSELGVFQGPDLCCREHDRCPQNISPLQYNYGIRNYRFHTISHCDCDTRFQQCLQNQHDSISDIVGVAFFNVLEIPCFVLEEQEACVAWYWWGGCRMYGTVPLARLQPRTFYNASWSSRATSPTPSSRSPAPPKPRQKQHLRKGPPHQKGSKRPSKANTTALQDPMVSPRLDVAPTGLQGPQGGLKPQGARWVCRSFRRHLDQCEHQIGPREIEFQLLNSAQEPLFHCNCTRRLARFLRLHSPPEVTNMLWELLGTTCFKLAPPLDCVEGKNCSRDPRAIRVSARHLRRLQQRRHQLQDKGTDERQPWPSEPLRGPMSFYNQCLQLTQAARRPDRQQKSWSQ
hGIII sPLA2 conf – human group III sPLA2 inhibitors, confirmation, biochemical, QFRET, triplicate. shares compounds with HGIII-sPLA2 inh. AID 743280, 2014. inhibition, % at 12.2 µM. actives 34% (n = 2,000). recombinant hGIII-sPLA2, BODIPY PC-A2 QFRET fluorescence;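 active = mean inhibition across triplicates above the hit cutoff set in the earlier primary screen, cut at about 19% in these data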
535nm interf – 535nm fluorescence optical interference, confirmation, artefact control for HGIII-sPLA2 inhibitor project, biochemical, QFRET | shares compounds with HGIII-sPLA2 inh | actives 8.5% (n = 2,000) | BODIPY FL product fluorescence interference | inhibition, % at 12.2 µM;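 active = average inhibition above the solvent-only control mean plus 3 SD, cut at about 6% in these data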
BODIPY interf DR – 535nm fluorescence optical interference, dose response, artefact control for HGIII-sPLA2 inhibitor project, biochemical, QFRET; 240 tested, under 10 active; AID 743455, 2014; shares compounds with HGIII-sPLA2 inh; BODIPY FL product fluorescence interference, cell-free; IC50, µM;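 active = IC50 at or below 10 µM; inactive = IC50 above 10 µM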
Each line names hits and unclear results; the compound was inactive in the other large screens (follow-up assays come after a bar, where shown). The list is not random: actives were taken first. Their share in the collection is about 2.8%.

CC1CC(C)CN(C(=O)CSc2n[nH]c(N)n2)C1 (stereo not drawn)	none
CC1(C)CC1C(=O)Nc1ccc([N+](=O)[O-])cc1Br (stereo not drawn)	none
COc1ccc(Br)cc1CSC(=N)N	HGIII-sPLA2 inh 33 | hGIII sPLA2 conf inactive | 535nm interf inactive
S=C(NCc1ccco1)NCC(c1ccco1)N1CCCCC1 (stereo not drawn)	HGIII-sPLA2 inh 23 | hGIII sPLA2 conf 27 | 535nm interf inactive
O=C(Nc1cccc(Cl)c1)N1CCN(C/C=C/c2ccccc2)CC1	none
CC(=O)Nc1nnc(/C=C/c2cccc([N+](=O)[O-])c2)s1	none
O=C(COc1ccccc1[N+](=O)[O-])Nc1ccccc1N1CCCCC1	none (no result: MsrA inh, rCAG binder, HGIII-sPLA2 inh)
Cc1ccc(-c2nc3ccccc3o2)cc1NC(=S)NC(=O)/C=C/c1ccco1	none
COc1ccc(Cn2c(O)c(C=Nc3ccc(OC)cc3)c3ccccc3c2=O)cc1	none
CCOc1ccc(NC(=O)CN(C)C(=O)c2ccc(C)o2)cc1OCC	none
COc1ccc(N)c2c1C(=O)c1ccccc1C2=O	HGIII-sPLA2 inh 33 | hGIII sPLA2 conf 37 | 535nm interf 14
Nc1ccc(O)c2c(=O)cc(-c3ccccc3Cl)oc12	HGIII-sPLA2 inh 27 | hGIII sPLA2 conf 42 | 535nm interf inactive
Cc1ccc(/C=N/NC(=O)c2c[nH]c3ccccc23)s1	none
Cc1cc(C)n(-c2ccc([N+](=O)[O-])cc2)n1	none
NC(=O)c1ccc(-c2ccc(N3C(c4ccsc4)=Cc4ccc(F)cc4C3CC(=O)c3ccco3)cc2)cc1 (stereo not drawn)	HGIII-sPLA2 inh 26 | hGIII sPLA2 conf inactive | 535nm interf inactive
COC(=O)C(C)(C)ONC(=O)Nc1ccccc1Br	HGIII-sPLA2 inh 21 | hGIII sPLA2 conf inactive | 535nm interf inactive
CCCCCOc1ccc(Br)cc1CSC(=N)N	HGIII-sPLA2 inh 29 | hGIII sPLA2 conf 21 | 535nm interf inactive
Cc1c(Br)ccc(NC(=O)c2ccccc2[N+](=O)[O-])c1C	none
Cc1nn(CC(=O)Nc2ccccn2)c(C)c1Br	none
CCCn1c(=O)[nH]c(=O)c2c1nc(-c1ccc(C#N)cc1)n2CCOC	none
CC1CCc2c(sc(NC(=O)c3cccs3)c2C(=O)O)C1 (stereo not drawn)	none
CCOC(=O)C1=C(C)Nc2ncnn2C1c1c[nH]c2ccccc12 (stereo not drawn)	none
Cc1ccccc1OCCCN1C(=O)C(=O)c2cccc(C)c21	HGIII-sPLA2 inh 28 | hGIII sPLA2 conf 38 | 535nm interf inactive | BODIPY interf DR inactive
CC(NC(=O)CN1c2cccc3cccc(c23)S1(=O)=O)c1ccccc1 (stereo not drawn)	none
Fc1ccccc1Cn1nnc(-c2ccc3c(c2)OCO3)n1	none
CCOc1cc(NC(=S)NCc2ccccc2)c(OCC)cc1NC(=O)C(C)C	HGIII-sPLA2 inh 20.1 | hGIII sPLA2 conf 28.7 | 535nm interf inactive | BODIPY interf DR inactive
Cc1cc(=O)[nH]c(-n2nc(C)cc2C)n1	none
O=[N+]([O-])c1ccc(S(=O)(=O)Nc2ccc(-c3ccc(N4CCCC4)nn3)cc2)cc1	none
COc1ccc(C(=O)/C=C/Sc2nc3ccccc3o2)cc1	none
CC(C1CC1)N(Cc1ccccc1)C(=S)Nc1cccc(C(F)(F)F)c1 (stereo not drawn)	HGIII-sPLA2 inh 20.6 | hGIII sPLA2 conf inactive | 535nm interf inactive
O=C(O)CSC(C(=O)Nc1ccc(C(F)(F)F)cc1)c1ccccc1 (stereo not drawn)	none
CCCCn1c(N)c(N(CCOC)C(=O)C2CCN(S(=O)(=O)c3ccc(C)cc3)CC2)c(=O)[nH]c1=O	HGIII-sPLA2 inh 22 | hGIII sPLA2 conf inactive | 535nm interf inactive
O=C(COC(=O)/C=C/c1ccc(Cl)cc1)NCCC1=CCCCC1	HGIII-sPLA2 inh 21 | hGIII sPLA2 conf inactive | 535nm interf inactive
COc1ccccc1NS(=O)(=O)c1ccc(C)c(C(N)=O)c1	none
CCN(CC(=O)NC(C)(C)C)C(=O)CCl	HGIII-sPLA2 inh 20 | hGIII sPLA2 conf inactive | 535nm interf inactive
Cc1nc2c(-c3ccc(F)cc3)cnn2c(N)c1-c1ccccc1	none
Cc1noc(NS(=O)(=O)c2ccc(NC(=O)c3ccc(N(C)C)cc3)cc2)c1C	none
C[C@H](CO)N1C[C@H](C)[C@@H](CN(C)S(=O)(=O)c2cn(C)cn2)Oc2ccc(NC(=O)C3CCCCC3)cc2C1=O	HGIII-sPLA2 inh 21 | hGIII sPLA2 conf inactive | 535nm interf inactive
C=CCNC(=S)NNc1nc2c(c(=O)[nH]1)C1(CCCCC1)Cc1ccccc1-2	HGIII-sPLA2 inh 25.3 | hGIII sPLA2 conf 29.3 | 535nm interf inactive | BODIPY interf DR inactive
CCOc1ccccc1Oc1nc(-c2ccccc2O)nc2ccccc12	HGIII-sPLA2 inh 20.1 | hGIII sPLA2 conf inactive | 535nm interf inactive
Cc1ccc(C)c(OCCCCN2CCCCC2)c1	HGIII-sPLA2 inh 20.6 | hGIII sPLA2 conf inactive | 535nm interf inactive
O=c1c2c3c(sc2nc(N2CCNCC2)n1CCc1ccccc1)CCCCC3	HGIII-sPLA2 inh 20 | hGIII sPLA2 conf inactive | 535nm interf inactive
CCn1c(C)nc2cc(C(=O)NNC(=S)Nc3ccc(C)cc3)ccc21	HGIII-sPLA2 inh 20 | hGIII sPLA2 conf 27 | 535nm interf inactive
Cc1cc(OCc2nn[nH]n2)c2c(C)c(CC(=O)O)c(=O)oc2c1	none
O=C(N/N=C/c1ccc(Cl)cc1)c1n[nH]c2c1CCCC2	HGIII-sPLA2 inh 21 | hGIII sPLA2 conf inactive | 535nm interf inactive
COc1cccc(C(=O)Oc2cc3c4c(c2)C(C)=CC(C)(C)N4C(=O)C3=O)c1	HGIII-sPLA2 inh 32 | hGIII sPLA2 conf 53 | 535nm interf inactive | BODIPY interf DR inactive
CC(C)(C)NC(=O)c1ccc2c(c1)N(CC(=O)NC1CCCC1)C(=O)C(C)(C)O2	none
CCCC[n+]1c2ccccc2cc2ccccc21	HGIII-sPLA2 inh 40 | hGIII sPLA2 conf 52 | 535nm interf inactive | BODIPY interf DR inactive
Cc1ccc(C(=O)c2nc3c(n2O)CCCC3)cc1	none
CCOc1nc(-c2ccc(Cl)cc2)nc2ccccc12	HGIII-sPLA2 inh 25.1 | hGIII sPLA2 conf inactive | 535nm interf inactive
O=C(NNC(=S)NC(=O)c1ccccc1[N+](=O)[O-])c1ccccc1Cl	HGIII-sPLA2 inh 36 | hGIII sPLA2 conf 31 | 535nm interf inactive | BODIPY interf DR inactive
